Test results taken from PubChem BioAssay (Tox21).
Inconclusive results are not listed. Activity calls are given as the source filed them. Unless noted, calls follow the shape of the full dose curve.

How the values were obtained:
[1] = Nuclear factor erythroid 2-related factor 2/antioxidant responsive element (Nrf2/ARE) small molecule agonists: qHTS cell viability counter screen in human keratinocytes (AID 1919968; active = well fitted curve in the direction sought with a large enough effect in the repeat runs; an effect the other way counts as inactive or inconclusive; also: nearly all actives have a fitted effect of over 55% in size)
Procedure, shortened: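 After a 5 h attachment period, ARE-reporter keratinocytes were dosed with compounds in DMSO and then cultured 23 h at 37 C. Cell viability came from CellTiter-Fluor signal read after a further 1 h.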

[2] = biological target: Gonadotropin-releasing hormone receptor (Homo sapiens) (UniProt P30968); assay: Human gonadotropin-releasing hormone receptor (GnRHR) small molecule agonists, calcium flux assay in GnRHR-HEK293 cells (AID 1920063); also: nearly all actives have a fitted effect of over 35% in size
Procedure, shortened: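 We seeded human GnRHR-expressing HEK293 cells for 18 hours, loaded them with calcium dye for an hour at 37 C, added test compounds, and recorded fluorescence intensity kinetically for three minutes.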

[3] = biological target: KiSS-1 receptor (Homo sapiens) (UniProt Q969F8); assay: Human kisspeptin (KISS1R) small molecule agonists, calcium flux assay in KISS1R-HEK293 cells (AID 1920064; active = well fitted curve in the direction sought with a large enough effect in the repeat runs; an effect the other way counts as inactive or inconclusive)
Procedure, shortened: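 Kinetic calcium assay, 1 s sampling over 3 min at Ex/Em 480/540, in HEK293 cells engineered with human KISS1R; compounds delivered in DMSO after 1 h dye loading.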

[4] = G protein-coupled receptor (GPCR) small molecule agonists, calcium flux assay: HEK293 wild type cell line counter screen (AID 1920065)
Procedure, shortened: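 Calcium-sensitive dye, loaded 1 h at 37 C into cells cultured 18 h, reports compound-evoked calcium release as fluorescence (Ex/Em 480/540), measured over 3 min. Agonist mode; 15-point titrations, triplicate.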

[5] = p53 small molecule agonists, cell-based qHTS assay with human liver microsomes (AID 1963577)
Procedure, shortened: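 Compounds act here after metabolic activation: human liver microsomes and NADPH, both at 0.5 mg/mL final, were co-added to p53RE-bla cells. Incubation ran 16 h at 37 C, followed by LiveBLAzer detection.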

[6] = p53 small molecule agonists, cell-based qHTS assay with rat liver microsomes (AID 1963578)
Procedure, shortened: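 Read-out is beta-lactamase reporter fluorescence (LiveBLAzer, 2 h, room temperature, dark) in p53RE-bla cells treated 16 h at 37 C with compound, rat liver microsomes and NADPH, both 0.5 mg/mL final.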

[7] = p53 small molecule agonists, cell-based qHTS assay with human liver microsomes: qHTS cell viability counter screen (AID 1963579); also: nearly all actives have a fitted effect of over 45% in size
Procedure, shortened: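 Cells carrying the p53 response-element beta-lactamase reporter are treated for 16 h at 37 C with test compounds in the presence of human liver microsomes and NADPH (both 0.5 mg/mL final); ATP-based CellTiter-Glo luminescence then reports viability.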

[8] = p53 small molecule agonists, cell-based qHTS assay with rat liver microsomes: qHTS cell viability counter screen (AID 1963580); also: nearly all actives have a fitted effect of over 45% in size
Procedure, shortened: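 Intracellular ATP, by CellTiter-Glo luminescence, defines viability. HCT-116 p53RE-bla cells, 4,000 per well, were compound-treated in the presence of rat liver microsomes and NADPH for 16 h at 37 C.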

[9] = p53 small molecule agonists, cell-based qHTS assay: qHTS cell viability counter screen (AID 1963581); also: nearly all actives have a fitted effect of over 45% in size
Procedure, shortened: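 Following 5 h attachment, HCT-116 p53RE-bla cells took up compound for 16 h at 37 C; the reporter was read with B/G FRET substrate (2 h RT), and viability then via CellTiter-Glo ATP luminescence.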

[10] = p53 small molecule agonists, cell-based qHTS assay (AID 1963582; active = well fitted activation curve with a large enough effect in the signal ratio in the repeat runs, not every such curve was filed as active; the % refers to the signal ratio)
Procedure, shortened: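 In this cell-based concentration-response screen, a p53 response element drives beta-lactamase; cells received DMSO-borne compounds after 5 h culture and were incubated a further 16 h before FRET substrate development.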

[11] = biological target: 5-hydroxytryptamine receptor 2A (Homo sapiens) (UniProt P28223); assay: 5-hydroxytryptamine receptor 2A (HTR2A) small molecule antagonists, cell-based qHTS assay (AID 1963586); also: nearly all actives have a fitted effect of over 45% in size
Procedure, shortened: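 Antagonist-mode intracellular calcium assay: DOI (4 nM) added after 5 min compound pre-incubation at room temperature to dye-loaded HTR2A-CHO cells. Fluorescence followed for 3 min, sampled every second.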

[12] = biological target: 5-hydroxytryptamine receptor 2A (Homo sapiens) (UniProt P28223); assay: 5-hydroxytryptamine receptor 2A (HTR2A) small molecule agonists, cell-based qHTS assay (AID 1963587); also: nearly all actives have a fitted effect of over 30% in size
Procedure, shortened: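 Kinetic calcium-flux fluorescence (2 min, 1 sec intervals) after compound addition in agonist mode. HTR2A-CHO cells were cultured 18 h, then dye-loaded 1 h at 37 C.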

[13] = biological target: Muscarinic acetylcholine receptor M1 (Homo sapiens) (UniProt P11229); assay: Cholinergic receptor muscarinic 1 (CHRM1) small molecule antagonists, cell-based qHTS assay (AID 1963588); also: nearly all actives have a fitted effect of over 40% in size
Procedure, shortened: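 CHRM1-CHO calcium-flux assay, antagonist mode. Cells were seeded 18 h, dye-loaded 1 h at 37 C and given compound for 5 min at RT, then acetylcholine was added at 50nM. FDSS fluorescence was read 3 min; 15 concentrations, three runs.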

[14] = biological target: Muscarinic acetylcholine receptor M1 (Homo sapiens) (UniProt P11229); assay: Cholinergic receptor muscarinic 1 (CHRM1) small molecule agonists, cell-based qHTS assay (AID 1963589); also: nearly all actives have a fitted effect of over 35% in size
Procedure, shortened: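 Measures agonist-induced intracellular calcium rise. Stable human CHRM1 CHO line, 1 h dye load at 37 C, compounds from DMSO, kinetic fluorescence read.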

[15] = cAMP Responsive Elements (CRE) small molecule agonists, cell-based qHTS assay (AID 1963590)
Procedure, shortened: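 A CRE-responsive beta-lactamase reporter in HEK 293T cells was used. Treatment ran 3 h at 37 C; detection used LiveBLAzer B/G FRET substrate for 2 h at room temperature.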

[16] = cAMP Responsive Elements (CRE) small molecule antagonists, cell-based qHTS assay (AID 1963591; active = well fitted inhibition curve with a large enough effect in the signal ratio in the repeat runs, not every such curve was filed as active; the % refers to the signal ratio)
Procedure, shortened: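 HEK293T cells carrying a CRE-driven beta-lactamase reporter receive compound and NKH477 (0.25 uM final) for 3 h. Fluorescence from LiveBLAzer B/G FRET substrate is read after 2 h at room temperature.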

[17] = biological target: D(2) dopamine receptor (Homo sapiens) (UniProt P14416); assay: Dopamine D2 receptor (DRD2) small molecule agonists, cell-based qHTS assay (AID 1963594); also: nearly all actives have a fitted effect of over 35% in size
Procedure, shortened: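 cAMP accumulation in DRD2-HEK293 cells measured by HTRF after 1 h detection; compounds added 10 min before NKH477 (200nM […]) forskolin-analogue stimulation, 30 min at room temperature, with Ro20-1724 present at 0.1 mM final.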

[18] = biological target: D(2) dopamine receptor (Homo sapiens) (UniProt P14416); assay: Dopamine D2 receptor (DRD2) small molecule antagonists, cell-based qHTS assay (AID 1963595; active = well fitted inhibition curve with a large enough effect in the signal ratio in the repeat runs, with a control signal flat; the % refers to the signal ratio)
Procedure, shortened: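 HTRF cAMP read-out at 665 and 620 nm emission (340 nm excitation). Antagonist mode: compounds were tested against 12 nM quinpirole in DRD2-HEK293 cells, with 200 nM NKH477 raising cAMP and 0.1 mM Ro20-1724 blocking its breakdown.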

[19] = biological target: Beta-2 adrenergic receptor (Homo sapiens) (UniProt P07550); assay: Adrenergic beta2 receptor (ADRB2) small molecule antagonists, cell-based qHTS assay (AID 1963592); also: series mostly up to about 92 µM; nearly all actives have a fitted effect of over 50% in size
Procedure, shortened: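 Cells (CHO, stable ADRB2 overexpression) incubated 18-20hr at 37C; compounds added from DMSO; agonist mix (1nM isoproterenol, 100uM IBMX, 25uM Ro-20-1724) added; 0.5hr RT; d2-cAMP and anti-cAMP-cryptate added; 1hr RT; 665/615 nm read.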

[20] = biological target: Beta-2 adrenergic receptor (Homo sapiens) (UniProt P07550); assay: Adrenergic beta2 receptor (ADRB2) small molecule agonists, cell-based qHTS assay (AID 1963593);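 also: CHO cells stably overexpressing human ADRB2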
Procedure, shortened: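 CHO cells stably over-expressing ADRB2 were plated overnight at 37C, then dosed with compounds plus a stimulation mix containing 100uM IBMX and 25uM Ro-20-1724 for 0.5hr at room temperature. cAMP was measured by HTRF competition, 1hr.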
% is scaled to controls: 0 for no effect and ±100 for the full control effect.

Chain of D(2) dopamine receptor (Homo sapiens) (P14416 whole entry, looked up): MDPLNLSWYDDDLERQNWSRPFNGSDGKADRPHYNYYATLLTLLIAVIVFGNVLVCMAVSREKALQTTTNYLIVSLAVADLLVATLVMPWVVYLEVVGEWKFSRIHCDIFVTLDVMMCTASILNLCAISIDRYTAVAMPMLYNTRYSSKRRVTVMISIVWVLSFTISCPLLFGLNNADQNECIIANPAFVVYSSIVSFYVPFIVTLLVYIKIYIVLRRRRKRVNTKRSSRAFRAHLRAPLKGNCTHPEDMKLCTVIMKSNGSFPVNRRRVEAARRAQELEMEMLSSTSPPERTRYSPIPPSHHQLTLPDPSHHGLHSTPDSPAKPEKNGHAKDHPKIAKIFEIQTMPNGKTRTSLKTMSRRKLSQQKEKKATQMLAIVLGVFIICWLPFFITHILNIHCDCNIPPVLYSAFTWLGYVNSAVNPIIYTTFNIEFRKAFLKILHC
Chain of Beta-2 adrenergic receptor (Homo sapiens) (P07550 whole entry, looked up): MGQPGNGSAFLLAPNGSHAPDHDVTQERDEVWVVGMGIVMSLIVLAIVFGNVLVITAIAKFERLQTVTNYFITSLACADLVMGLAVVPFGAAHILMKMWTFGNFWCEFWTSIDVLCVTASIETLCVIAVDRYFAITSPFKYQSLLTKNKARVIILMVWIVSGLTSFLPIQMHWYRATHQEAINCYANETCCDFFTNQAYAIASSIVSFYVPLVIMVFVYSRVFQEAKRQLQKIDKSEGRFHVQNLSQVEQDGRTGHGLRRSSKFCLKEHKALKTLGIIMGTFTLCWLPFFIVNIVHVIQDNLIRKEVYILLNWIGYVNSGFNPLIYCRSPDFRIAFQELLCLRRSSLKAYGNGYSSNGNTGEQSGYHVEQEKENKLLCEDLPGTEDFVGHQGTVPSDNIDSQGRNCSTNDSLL
Chain of Gonadotropin-releasing hormone receptor (Homo sapiens) (P30968 whole entry, looked up): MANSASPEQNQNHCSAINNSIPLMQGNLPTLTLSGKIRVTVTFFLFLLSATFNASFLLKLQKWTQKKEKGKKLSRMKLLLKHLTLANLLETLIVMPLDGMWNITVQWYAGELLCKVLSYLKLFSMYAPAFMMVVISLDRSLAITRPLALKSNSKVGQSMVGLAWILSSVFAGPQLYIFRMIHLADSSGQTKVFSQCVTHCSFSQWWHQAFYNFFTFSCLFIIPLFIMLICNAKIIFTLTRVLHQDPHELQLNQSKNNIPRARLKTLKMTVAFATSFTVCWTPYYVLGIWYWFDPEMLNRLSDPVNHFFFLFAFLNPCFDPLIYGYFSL
Chain of KiSS-1 receptor (Homo sapiens) (Q969F8 whole entry, looked up): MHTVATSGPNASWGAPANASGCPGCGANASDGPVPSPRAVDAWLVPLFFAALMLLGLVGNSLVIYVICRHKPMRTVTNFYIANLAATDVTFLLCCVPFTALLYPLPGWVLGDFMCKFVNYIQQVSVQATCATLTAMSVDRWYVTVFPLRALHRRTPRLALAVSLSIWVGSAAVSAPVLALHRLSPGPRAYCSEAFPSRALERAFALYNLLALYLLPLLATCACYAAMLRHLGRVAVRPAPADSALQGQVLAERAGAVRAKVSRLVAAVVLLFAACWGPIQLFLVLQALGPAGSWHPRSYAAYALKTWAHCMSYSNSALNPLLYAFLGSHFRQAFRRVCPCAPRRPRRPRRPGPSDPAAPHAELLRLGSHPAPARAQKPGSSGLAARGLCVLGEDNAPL
Chain of 5-hydroxytryptamine receptor 2A (Homo sapiens) (P28223 whole entry, looked up): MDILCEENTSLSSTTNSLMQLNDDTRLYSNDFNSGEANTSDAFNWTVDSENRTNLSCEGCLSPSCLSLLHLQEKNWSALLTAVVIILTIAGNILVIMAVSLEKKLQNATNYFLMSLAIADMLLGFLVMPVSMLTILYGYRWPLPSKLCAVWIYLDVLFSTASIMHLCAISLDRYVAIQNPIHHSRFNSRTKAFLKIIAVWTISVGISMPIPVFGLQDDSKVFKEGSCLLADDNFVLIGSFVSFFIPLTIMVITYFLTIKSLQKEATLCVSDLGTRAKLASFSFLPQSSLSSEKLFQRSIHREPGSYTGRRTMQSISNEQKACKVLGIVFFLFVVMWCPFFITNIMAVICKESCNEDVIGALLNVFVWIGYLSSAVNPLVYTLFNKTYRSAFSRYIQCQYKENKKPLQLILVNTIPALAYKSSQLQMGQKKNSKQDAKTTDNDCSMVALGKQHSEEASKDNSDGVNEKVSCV
Chain of Muscarinic acetylcholine receptor M1 (Homo sapiens) (P11229 whole entry, looked up): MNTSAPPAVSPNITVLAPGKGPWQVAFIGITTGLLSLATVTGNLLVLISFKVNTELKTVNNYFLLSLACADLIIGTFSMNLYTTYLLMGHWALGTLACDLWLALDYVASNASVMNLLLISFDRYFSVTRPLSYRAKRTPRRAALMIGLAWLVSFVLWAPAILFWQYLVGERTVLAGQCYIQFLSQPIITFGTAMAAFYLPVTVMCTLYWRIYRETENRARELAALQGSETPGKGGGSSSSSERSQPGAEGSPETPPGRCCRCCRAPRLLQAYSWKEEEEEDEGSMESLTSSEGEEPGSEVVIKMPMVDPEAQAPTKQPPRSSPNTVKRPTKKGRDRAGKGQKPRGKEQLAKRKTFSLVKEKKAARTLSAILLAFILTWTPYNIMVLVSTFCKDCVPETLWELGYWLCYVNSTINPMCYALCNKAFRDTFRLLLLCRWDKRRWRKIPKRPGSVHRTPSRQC

CC1=CP(=O)(c2ccccc2)CC1 (stereo not drawn)
inactive: Potency [1] | Potency [2] | outcome [3] | outcome [4] | Potency [5] | Potency [6] | Potency [7] | Potency [8] | Potency [9] | Potency [10] | Potency [11] | Potency [12] | Potency [13] | Potency [14] | Potency [15] | Potency [16] | Potency [17] | Potency [18]

O=C1OC(=O)c2cccc3cccc1c23
inactive: Potency [1] | Potency [2] | outcome [3] | outcome [4] | Potency [5] | Potency [6] | Potency [7] | Potency [8] | Potency [9] | Potency [10] | Potency [11] | Potency [12] | Potency [13] | Potency [14] | Potency [15] | Potency [16] | Potency [19] | Potency [17] | Potency [18]

CCN(CC)CCOC(=O)C1(c2ccccc2)CCCC1
inactive: Potency [1] | Potency [5] | Potency [7] | Potency [8] | Potency [9] | Potency [10] | Potency [12] | Potency [14] | Potency [15] | Potency [16] | Potency [19] | Potency [20] | Potency [17] | Potency [18]

Cc1c(C)c2c(c(C)c1O)CC[C@@](C)(CCC[C@H](C)CCC[C@H](C)CCCC(C)C)O2
inactive: Potency [1] | Potency [2] | outcome [3] | outcome [4] | Potency [5] | Potency [6] | Potency [7] | Potency [8] | Potency [9] | Potency [10] | Potency [15] | Potency [16] | Potency [19] | Potency [20] | Potency [17]

CC(C)C[C@@H](N)C(=O)O
inactive: activity change, negative = cytotoxicity [1] 2.62% [at 19 µM] | activation [4] -0.27% [at 11.8 µM] | activation [5] -1.67% [at 13.5 µM] | activation [6] -1.65% [at 13.6 µM] | activity change, negative = cytotoxicity [8] -0.234% [at 13.5 µM] | activity change, negative = cytotoxicity [9] -2.8% [at 13.5 µM] | activation [10] -0.189% [at 13.5 µM] | activation [12] 2.38% [at 15.9 µM] | activity, negative = inhibition [13] 0.917% [at 12.6 µM] | activation [14] 10.1% [at 15.8 µM] | activation [15] 0.0359% [at 19 µM] | activity change, negative = inhibition [16] -5.02% [at 18.9 µM] | activity change, negative = inhibition [19] 9.37% [at 19 µM] | Potency [20] | activation [17] 5.36% [at 19 µM] | activity change, negative = inhibition [18] 4.57% [at 18.9 µM]

Clc1cc(Cl)c(Cl)nc1Cl
inactive: Potency [1] | Potency [2] | outcome [3] | outcome [4] | Potency [5] | Potency [6] | Potency [7] | Potency [8] | Potency [9] | Potency [10] | Potency [13] | Potency [14] | Potency [15] | Potency [16] | Potency [19] | Potency [17] | Potency [18]

CN1CCN(CC(=O)N2c3ccccc3C(=O)Nc3cccnc32)CC1
inactive: activity change, negative = cytotoxicity [1] 0.0434% [at 8.39 µM] | activation [4] -0.198% [at 5.23 µM] | activation [5] 8.34% [at 5.99 µM] | activation [6] 0.0177% [at 5.99 µM] | activity change, negative = cytotoxicity [8] 1.67% [at 5.99 µM] | activity change, negative = cytotoxicity [9] 22.9% [at 5.99 µM] | activation [10] -1.98% [at 5.99 µM] | activity, negative = inhibition [11] 57.8% [at 5.62 µM] | activation [12] 0.502% [at 7.02 µM] | activation [15] -0.47% [at 8.39 µM] | activity change, negative = inhibition [16] -9.03% [at 8.39 µM] | activity change, negative = inhibition [19] -1.73% [at 8.39 µM] | activation [20] -0.465% [at 8.39 µM] | activation [17] -0.938% [at 8.39 µM]
